Screens as filed in PubChem.
PLK1 PBD inh: blocks phosphopeptide binding to human PLK1 polo-box domain | P53350 | Plk1 PBD binding of FITC phosphopeptide, fluorescence polarization | Potency, µM, actives largely listed as inhibitors | hit rate 2.8% among 360,000 | AID 720504; also: series mostly up to about 57 µM; nearly all actives have a fitted effect of over 65% in size
TDP1 cell CPT: DT40-hTDP1 cell growth loss with CPT. AID 686979. Potency, µM (series often up to 46.2 µM), most hits filed as inhibitors. hit rate 12% among 420,000. chicken DT40 Tdp1-/-;hTDP1 cells + 20 nM CPT, ATP luminescence, 48 h; also: nearly all actives have a fitted effect of over 55% in size
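Chicken DT40 Tdp1-/- cells stably complemented with human TDP1 were seeded at 400 cells/well in medium containing 20 nM camptothecin, exposed to pin-transferred compounds, and grown at 37 °C for at least 48 hr. Viability was read as ATP luminescence.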
GCN5L2 inh: GCN5L2 (KAT2A) acetyltransferase inhibition | Q92830 | GCN5L2 HAT assay, ThioGlo1 CoA-SH fluorescence | Potency, µM (series often up to 58.9 µM), usual class: inhibitors | hit rate 0.21% among 390,000 | AID 504327
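Compounds, pin-transferred from DMSO stocks, meet 20nM GCN5L2 for 15 min before the reaction begins with H3(1-25) peptide (75uM) and acetyl-CoA (70uM). Thiol-reactive ThioGlo1 reports CoA release over 20 min at room temperature.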
VDR inhibitor: blocks the human vitamin D receptor | P11473 | VDR-SRC2-3 peptide fluorescence polarization, 2 h | Potency, µM, actives largely listed as inhibitors | hit rate 0.93% among 400,000
Target sequence (P11473 whole entry, looked up): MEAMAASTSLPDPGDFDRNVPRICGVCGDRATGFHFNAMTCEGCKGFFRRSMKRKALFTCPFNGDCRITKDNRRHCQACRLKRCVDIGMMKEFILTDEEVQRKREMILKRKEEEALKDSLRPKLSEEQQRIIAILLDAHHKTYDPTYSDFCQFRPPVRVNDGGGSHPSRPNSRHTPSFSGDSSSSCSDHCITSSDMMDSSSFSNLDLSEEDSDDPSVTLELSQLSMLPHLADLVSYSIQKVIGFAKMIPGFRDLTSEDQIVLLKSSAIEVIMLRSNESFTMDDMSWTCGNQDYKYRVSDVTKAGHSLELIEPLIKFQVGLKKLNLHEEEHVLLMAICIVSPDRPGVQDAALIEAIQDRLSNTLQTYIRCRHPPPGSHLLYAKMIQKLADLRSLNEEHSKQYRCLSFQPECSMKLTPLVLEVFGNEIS
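VDR–SRC2-3 interaction, FP format. Cmpds 23 nl via pintool, brief spin, 2 h ambient incubation.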
TDP1 block: inhibitors of human tyrosyl-DNA phosphodiesterase TDP1 | Q9NUW8 | recombinant TDP1, AlphaScreen DNA substrate cleavage | Potency, µM (doses to about 130 µM), usual class: inhibitors | hit rate 0.28% among 350,000; also: nearly all actives have a fitted effect of over 40% in size
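Compounds were preincubated with Tdp1 (1 nM final) for 15 min at room temperature before substrate (15 nM final) started a 5 min reaction; beads (10 ug/ml final) were then added for 10 min before AlphaScreen detection.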
TDP1 cell noCPT: qHTS for Inhibitors of human tyrosyl-DNA phosphodiesterase 1 (TDP1): qHTS in cells in absence of CPT | Potency, µM (series often up to 46.2 µM), most hits filed as inhibitors | DT40 Tdp1-/- hTDP1 cells, no CPT, ATP luminescence, 48 h | hit rate 15% among 420,000; also: nearly all actives have a fitted effect of over 55% in size
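Seeded 400 DT40-hTDP1 cells/well (vehicle DMSO, no 20 nM CPT); pinned compounds; ≥48 hr at 37 °C; CellTiter-Glo luminescence as viability measure.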
Numbers stand for hits; 0 = inactive; ? = inconclusive; - = no result given; [ ] = dose if it differs, or a comment. An excerpt weighted towards active compounds, which were near 18% of everything screened. Calls follow the shape of the dose curve; as a rule, active = well fitted curve in the direction sought with a large enough effect; inconclusive = small, poorly fitted or top-dose-only effect, or another doubt; inactive = no such curve, though single readings can be large; an effect the other way counts as inactive or inconclusive.

SMILES	PLK1 PBD inh	TDP1 cell CPT	GCN5L2 inh	VDR inhibitor	TDP1 block	TDP1 cell noCPT
Nc1nnc(SCc2nc3scc(-c4ccccc4)c3c(=O)[nH]2)s1	0	23.1µM	0	0	-	18.4µM
CC[C@@H](C)[C@H](CN[C@H](CNC)C(C)C)NC[C@@H](C)c1ccc(CC(C)C)cc1	0	1.5µM	0	0	-	1.5µM
CC(C)c1nnc(NC(=O)CCS(=O)(=O)Cc2ccccc2)s1	?	0	0	0	0	0
O=[N+]([O-])c1ccc(N2CCOCC2)cc1NC(c1ccccc1)c1ccccc1	0	16µM	0	0	0	?
CC(C)(C)C1CCC(=NNC(=O)c2ccco2)CC1 (stereo not given)	0	0	0	0	0	0
Cc1ccc(C)c(-c2cc(C(=O)NNC(=S)NCC(C)C)c3ccccc3n2)c1	0	0	0	0	0	0
CCOC(=O)c1ccc(N2C(=O)Cc3cc(OCC)c(OCC)cc3C2c2ccccc2)cc1 (stereo not given)	-	15µM	0	0	-	13µM
CCOC(=O)C1(C(F)(F)F)N=C(c2cccnc2)OC(N2CCCCC2)=N1 (stereo not given)	0	?	0	0	0	?
Cc1ccccc1C(=O)N(Cc1ccc(N(C)C)cc1)Cc1ccco1	-	?	0	0	0	18µM
O=[N+]([O-])c1cccc(S(=O)(=O)c2ccc(NCCO)c([N+](=O)[O-])c2)c1	13µM	?	0	?	0	?
Cc1noc(C)c1-c1ccc(C(=O)NCC(C)C)c2occc12	0	?	-	-	-	?
COc1ccc(CN2CCC(C(=O)Nc3ccc(Oc4ccccc4)nc3)CC2)cc1F	0	20.6µM	0	0	0	18.4µM
CC(=O)Nc1ccc(NC(=O)C(NS(=O)(=O)c2ccc(Br)s2)c2ccccc2)cc1 (stereo not given)	-	?	0	0	0[12.3 µM]	?
Cc1ccc(NCc2ccc(C)s2)cc1	-	-	0	-	-	-
Cc1nn(CC(=O)NCc2ccc(OC(C)C)cc2)c(=O)c2c(C)n(-c3ccc(Cl)cc3)nc12	-	?	0	0	0	?
COc1ccc2oc(-c3ccc(C)c(NC(=O)COc4cc(C)cc(C)c4)c3)nc2c1	-	7.3µM	0	0	0	5.2µM
CC1CCN(c2ccc3nnc(CCC(=O)N4CCN(c5ccc(F)cc5)CC4)n3n2)CC1	0	?	0	0	0	?
Cc1ccc(OCc2nc(-c3ccc(C(=O)N4CCN(c5ccccc5F)CC4)cc3)oc2C)cc1	-	0	0	0	0	0
Cc1cc(Br)ccc1NC(=O)CN(C)C(=O)C1CCN(c2ncnc3sc(C)c(C)c23)CC1	0	?	-	0	-	21µM
Cn1c(=O)c2cc(NC(=O)Cc3ccccc3F)ccc2n1-c1ccc(C(C)(C)C)cc1	0	23µM	-	-	-	16µM
CN(c1nccc(=O)[nH]1)C1CCN(c2nc3ccccc3n2Cc2ccc(F)cc2)CC1	-	0	0	0	-	?
COc1cc(/C=C/C(=O)OC2CC3CCC2(C)C3(C)C)ccc1O (stereo not given)	0	18µM	?	0	-	16µM
COc1ccc(CN2CN(S(=O)(=O)c3cccs3)c3nc4ccccc4nc32)cc1	0	?	?	0	0	?
COc1cc(OC)c(NS(=O)(=O)c2cc3c(cc2C)NC(=O)CO3)cc1Cl	-	?	0	0	0	?
Brc1ccc(-c2nc3c4ccccc4ccn3c2Cc2ccccc2)cc1	0	16.4µM	-	-	-	8.2µM
SMILES	PLK1 PBD inh	TDP1 cell CPT	GCN5L2 inh	VDR inhibitor	TDP1 block	TDP1 cell noCPT
C[C@H](N)C(=O)NCC(=O)N[C@H]1CSSC[C@@H](C(=O)O)NC(=O)[C@H](CO)NC(=O)[C@H]([C@@H](C)O)NC(=O)[C@H](Cc2ccccc2)NC(=O)[C@H]([C@@H](C)O)NC(=O)[C@H](CCCCN)NC(=O)[C@H](Cc2c[nH]c3ccccc23)NC(=O)[C@H](Cc2ccccc2)NC(=O)[C@H](Cc2ccccc2)NC(=O)[C@H](CC(N)=O)NC(=O)[C@H](CCCCN)NC1=O	-	-	0	0	-	-
CCOC(=O)C1=CCCN(S(=O)(=O)c2ccc(C)cc2)C1	0	?	-	-	-	21µM
Cc1nn(Cc2ccccc2)c(C)c1C(=O)NCCN1C(=O)S/C(=C\c2ccccc2)C1=O	0	21µM	0	0	0	?
COc1cccc(C(=O)/C=C/Nc2cccc(O)c2)c1	0	?	0	0	0	0
Cc1ccccc1CNC(=O)CCC(=O)N1CC2CCCN2c2ccccc21 (stereo not given)	-	18µM	0	0	0	23µM
COc1ccc(C)cc1NC(=O)c1ccc2c(c1)N(Cc1cccc(Cl)c1)C(=O)c1ccccc1S2=O (stereo not given)	-	0	0	0	0	0
CCOc1cc(N2CCOCC2)c(OCC)cc1NC(=O)c1ccc(OCc2c(C)noc2C)c(OC)c1	0	15µM	0	0	0	10µM
CCOC(=O)N1CCN(C(=O)CCN2C(=O)/C(=C\c3cccc(OC)c3)SC2=S)CC1	0	0	0	0	-	14.6µM
c1ccc(C2=Nc3ccccc3OC2)cc1	0	18µM	0	0	0	11µM
CCS(=O)(=O)N1Cc2ccccc2CC1C(=O)Nc1nc(C)cs1 (stereo not given)	0	0	0	0	0	?
Cc1ccc(C(=O)NCC(=O)OCC(=O)c2ccc3ccccc3c2)cc1	-	0	-	0	0	0
COC(=O)Nc1ccc(SCC(=O)c2cccc([N+](=O)[O-])c2)cc1	13µM	?	0	?	0	21µM
O=C(NC(=S)N1CCN(c2ccccn2)CC1)c1ccccc1	0	0	0	0	0	0
N#Cc1ccccc1OCC(=O)OCC(=O)NC1CCS(=O)(=O)C1 (stereo not given)	0	0	0	0	0	0
CCC(C)(C)n1nnnc1C(c1cccc(C#N)c1)N1CCN(c2cccc(C)c2C)CC1 (stereo not given)	0	?	0	0	0	16.4µM
CC(C)CN(CC(C)C)c1nc(N)c(C#N)c(CC#N)c1C#N	0	?	0	0	0	?
CC(C)NC(=O)c1cc(C2CCCCN2C(=O)CCCc2ccccc2)on1 (stereo not given)	0	?	-	-	-	?
Cc1ccc(CN2CCCn3nc(C(=O)NCCc4ccccc4C)cc3C2=O)cc1	-	0	0	0	0	?
Cc1noc(C)c1CSCC(=O)Oc1ccc(N(C)S(=O)(=O)c2ccc(Cl)cc2)cc1	0	0	0	0	0	0
Cc1cc(C)nc(SCC(=O)Oc2ccc3oc(=O)cc(C)c3c2)n1	27µM	0	0	0	0	0
CCN1C(=O)N[C@@H](c2ccc(Br)cc2)C(C(=O)OC)=C1C	0	?	0	0	0	?
Cc1ccc(C)c(N2CCN(C(=O)c3cc(S(=O)(=O)N4CCOCC4)ccc3F)CC2)c1	0	15µM	0	0	0	13µM
Cc1ccc(C)c(N2CCN(S(=O)(=O)c3cn(C)c(C)n3)CC2)c1	-	?	0	0	0	?
COc1ccc(Cl)cc1Nc1nc(N2CCCC2)nc(N2CCCC2)n1	-	-	0	-	0	-
CN(C)CCCNC(=O)N1c2ccccc2C=Cc2ccccc21	27µM	?	0	?	-	0
CCc1ccc(-c2cc(C)no2)cc1S(=O)(=O)N1CCN(c2ccccc2F)CC1	0	?	0	0	0	0
CC(C)(C)C(=O)CSc1ncnc2c1cnn2Cc1ccccc1	0	0	0	0	-	15µM
